BAZ2B block: qHTS Assay for Inhibitors of BAZ2B; AlphaScreen BAZ2B-H3K14Ac peptide displacement; 4.4% of 360,000 active; AID 504333, 2011; Potency, µM (doses to about 114 µM), for the others: at the highest dose activity change, negative = inhibition, hits mostly inhibitors; Bromodomain adjacent to zinc finger domain protein 2B (Homo sapiens), Q9UIF8; note: % is set by controls: 0 for no effect and ±100 for the full control effect; nearly all actives have a fitted effect of over 60% in size
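AlphaScreen luminescence quantifies BAZ2B engagement of H3K14Ac peptide; the protein and biotinylated peptide are both at 50 nM final, buffer PBS pH 7.4 with 0.01% Tween-20, all steps at room temperature.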
Sfp inh: qHTS Assay for Inhibitors of Bacillus subtilis Sfp phosphopantetheinyl transferase (PPTase). Biochemical Sfp PPTase activity, qHTS. Potency, µM, without a hit: largest response in the series, negative = inhibition, actives largely listed as inhibitors. 3.5% of 310,000 active. 4'-phosphopantetheinyl transferase ffp (Bacillus subtilis), Q9F4F7;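 note: the enzyme is Sfp with the accession as filed and its product quenches rhodamine fluorescence; 0% = enzyme reaction without inhibitor and -100% = no enzyme wells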
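Fluorescence-quenching assay: 15 nM Sfp-PPTase preincubated 15 min at room temperature with compound, then 5 uM rhodamine-CoA and 12.5 uM BHQ-2-labelled YbbR peptide added. Fluorescence (ex 525/em 598 nm) read at start and after 30 min; difference gives rate.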
ALOX12 inh: Primary qHTS assay for inhibitors of human arachidonate 12S-lipoxygenase (ALOX12): Round 2; AID 1671190, 2021; Potency, µM (titrated, usually from 108 µM), for inactives: top-dose activity change, negative = inhibition, most hits filed as inhibitors; purified 12hLO, xylenol orange hydroperoxide absorbance; 1.1% of 580,000 active; Polyunsaturated fatty acid lipoxygenase ALOX12 (Homo sapiens), P18054; note: % is set by controls: 0 for no effect and ±100 for the full control effect
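Hydroperoxide product was detected by ferrous iron/xylenol orange as the 573 to 405 nm absorbance ratio. Arachidonic acid at 40 uM (final) was turned over for 30 min at room temperature by 150 nM human 12hLO, pH 7.0 Hepes buffer, after 15 min compound preincubation.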
JMJD2A Tudor inh: qHTS Assay for Inhibitors of JMJD2A-Tudor Domain. Potency, µM (series often up to 114 µM), for inactives: at the top dose activity change, negative = inhibition, hits mostly inhibitors. 4.4% of 390,000 active. AID 504339, 2011. AlphaScreen JMJD2A-Tudor / H3K4me3 peptide binding; note: % is set by controls: 0 for no effect and ±100 for the full control effect; nearly all actives have a fitted effect of over 50% in size
G9a inh: qHTS Assay for Inhibitors of Histone Lysine Methyltransferase G9a; Histone-lysine N-methyltransferase EHMT2 (Homo sapiens), Q96KQ7; G9a H3K9 monomethylation, AlphaScreen, 2 h; Potency, µM (doses to about 102 µM), without a hit: at the highest dose activity, negative = inhibition, usual class: inhibitors; 8.8% of 350,000 active; AID 504332, 2011; note: % is set by controls: 0 for no effect and ±100 for the full control effect; nearly all actives have a fitted effect of over 75% in size
Target sequence (Q96KQ7 913-1193 limits assumed): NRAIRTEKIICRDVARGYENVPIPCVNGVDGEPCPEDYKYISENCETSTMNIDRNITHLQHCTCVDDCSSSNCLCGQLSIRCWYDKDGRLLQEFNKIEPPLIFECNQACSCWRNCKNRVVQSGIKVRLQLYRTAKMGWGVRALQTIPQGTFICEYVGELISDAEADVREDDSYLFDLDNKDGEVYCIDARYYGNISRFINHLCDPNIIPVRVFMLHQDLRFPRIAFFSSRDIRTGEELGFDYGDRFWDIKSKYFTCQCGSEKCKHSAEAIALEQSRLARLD
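Chemiluminescent proximity detection of H3K9 monomethylation, read after 10 min bead incubation in the dark. Reaction: 20 nM G9a, 500 nM biotin-H3K9 peptide, 20 uM SAM cofactor, 2 h, room temperature, following 15 min enzyme-compound preincubation.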
HP1b chromo inh: HTS for Inhibitors of HP1-beta Chromodomain Interactions with Methylated Histone Tails; AlphaScreen HP1-beta / biotin-H3K9me3 peptide binding; AID 540317, 2011; Potency, µM (series often up to 114 µM), inactives show at the top dose activity change, negative = inhibition, hits mostly inhibitors; Chromobox protein homolog 1 (Homo sapiens), P83916; 0.56% of 390,000 active; note: nearly all actives have a fitted effect of over 70% in size
Target sequence (P83916 whole entry, looked up): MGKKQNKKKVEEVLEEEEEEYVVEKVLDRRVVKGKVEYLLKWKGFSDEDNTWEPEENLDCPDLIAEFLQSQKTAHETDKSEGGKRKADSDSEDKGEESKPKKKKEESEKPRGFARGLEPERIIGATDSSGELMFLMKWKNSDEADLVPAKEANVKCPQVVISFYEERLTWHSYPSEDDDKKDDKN
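Compound inhibition of the preformed complex between 50 nM HP1-beta and 50 nM biotinylated H3K9me3 peptide was read by AlphaScreen. Buffer was PBS pH 7.4 with 0.01% Tween-20. Incubations ran 30 min at room temperature, with 10 ug/mL donor/acceptor beads.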
An asterisk follows results filed as active; ? = inconclusive; / = no result shown; ! = a repeat was not active; [ ] = remark or other dose. In the library only some 8.7% were active in any assay of this set; here they are far more common. Calls come from the whole dose curve; as a rule, active = well fitted curve in the direction sought with a large enough effect; inconclusive = small, poorly fitted or top-dose-only effect, or another doubt; inactive = no such curve, though single readings can be large; an effect the other way counts as inactive or inconclusive. Potency is the fitted concentration of half-maximal effect.

SMILES | BAZ2B block | Sfp inh | ALOX12 inh | JMJD2A Tudor inh | G9a inh | HP1b chromo inh
COc1ccc(OC)c(S(=O)(=O)N2CCN(Cc3ccccc3)CC2)c1 | -9% | 8% | 0% | 1% | / | 28%
CCC1Oc2ccc(NC(=O)c3ccccc3F)cc2CN(Cc2ccc(OC)cc2)C1=O (stereo unspecified) | / | / | -8% | / | / | /
CC1=C(C(=O)Nc2ccccc2C)C(c2ccc(C(=O)O)cc2)n2ncnc2N1 (stereo unspecified) | / | / | -9% | / | / | /
Cc1ccc(-c2cc(N3CCC(CNC(=O)c4ccc5nc[nH]c5c4)CC3)n[nH]2)cc1 | / | / | 17% | / | / | /
Nc1sccc1C(=O)c1ccc(Cl)cc1 | ? | ? | -21%[57.4 µM] | -21% | ? | -20%
O=C(NC1CCCc2c1[nH]c1ccccc21)c1cccs1 (stereo unspecified) | / | / | 45µM* | / | / | /
COc1ccc(NC(=O)CCS(=O)(=O)c2cc3c4c(c2)CCN4C(=O)CC3)c(OC)c1 | -30% | / | -20% | -16% | ? | 4%
CCC(CC)N1CCN(Cc2nc3ccc([N+](=O)[O-])cc3c(=O)n2-c2ccccc2F)CC1 | -3% | 2% | / | -18% | -21% | -16%
CCCc1nc(NCC2CCCO2)c(C#N)c2c1CCCC2 (stereo unspecified) | / | / | -4% | / | / | /
Fc1ccc(F)c(C2=NNC(=NCC3CCCO3)SC2)c1 (stereo unspecified) | ? | 45µM* | ? | -22% | ? | 23%
Oc1cc2ccccc2cc1-c1n[nH]c(=S)n1Cc1ccco1 | ? | 22µM* | 40µM* | ? | 1.6µM* | -8%
CC(=O)Nc1ccc(S(=O)(=O)Nc2cccc(-c3csc(C)n3)c2)cc1 | -6% | -1% | 0% | -5% | 9%[0.501 µM] | 39%
O=C(O)c1ccccc1C(=O)c1ccc(N2CCCC2)c([N+](=O)[O-])c1 | -14% | -18% | ? | -16%[11.4 µM] | ? | 27%
O=C(NCc1ccccc1-n1cccn1)C1NCCc2[nH]cnc21 (stereo unspecified) | / | / | 53% | / | / | /
CNC(=S)Nc1ccc2nc(C)c(C)nc2c1 | ? | ? | -26% | 2% | ? | 38%
Cc1nnc2sc(-c3ccncc3)nn12 | -30% | -3% | -39% | -12% | 11%[59 µM] | 35%
O=C(c1cccc(Cl)c1)N1CCC2(C1)NC(=O)N(Cc1ccc(Cl)cc1)C2=O (stereo unspecified) | / | / | 40µM* | / | / | /
CCN(CC)c1ccc(NC(=O)CN2C(=O)CSc3ncccc32)c(C)c1 | 60% | -7% | -20% | -32% | 79µM* | 10%
COc1ccccc1OCCCN1CC[C@@](C)(O)[C@@H](O)C1 | / | / | -18% | / | / | /
CC1CCC(NC(=O)c2cc3ccccc3c(Cl)n2)CC1 (stereo unspecified) | / | / | 40µM* | / | / | /
CC(C)NCC(O)c1cc(O)cc(O)c1 (stereo unspecified) | 2% | 17% | 13% | -1% | 25µM*! | 21%
O=C(COc1ccc(F)cc1Cl)Nc1cccc(S(=O)(=O)N2CCCCCC2)c1 | 13% | / | 41% | -3% | -6%[59 µM] | 53%
Cc1cc(C)n2cc(CSc3nc4ccccc4[nH]3)nc2n1 | -8% | 10% | 9% | -4% | 20µM* | 35%
CCN(CC)Cc1cnc2c(C(=O)N3CCC(N4CCCC4)CC3)cnn2c1 | / | / | 1% | / | / | /
Cc1ccc(S(=O)(=O)N/N=C/c2ccc(C#N)cc2)cc1 | -25% | 18% | 0% | -17% | 2.2µM* | 18%

Screens (PubChem BioAssay)
